Assay outcomes from PubChem BioAssay.
Bead autofluor – counter-screen for toxin protease inhibitors: compound fluorescence. compound autofluorescence counterscreen, microsphere flow cytometry; active compounds read high. fluorescence intensity (test concentration not listed). 3.1% of 360,000 active. AID 624483; in the data active = fluorescence intensity above about 16000; inconclusive = no clear call, values can overlap the other calls
MazEF act – activators of E. coli MazEF toxin-antitoxin RNase | activation, % at 20 µM | FAM/BHQ RNA-DNA oligo cleavage fluorescence, 5 h | 0.32% of 350,000 active | AID 504720 | P0AE70; in the data active = activation above about 50%
Target sequence (P0AE70 whole entry, looked up): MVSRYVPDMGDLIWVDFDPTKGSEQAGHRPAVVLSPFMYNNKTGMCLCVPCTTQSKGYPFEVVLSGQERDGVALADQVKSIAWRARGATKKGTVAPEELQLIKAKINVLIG
BoNT A protease – blocks Botulinum neurotoxin A light chain protease. multiplex microsphere protease substrate cleavage, flow cytometry. inhibition, % at 10 µM. 0.17% of 360,000 active; also: plate controls were buffer without enzyme for full effect and enzyme alone for no effect
VHR inh abs – blocks human VHR1 dual specificity phosphatase | inhibition, % at 13.3 µM | P51452 | recombinant VHR phosphatase, pNPP absorbance | 0.52% of 290,000 active; in the data active = inhibition above about 50%
Target sequence (P51452 whole entry, looked up): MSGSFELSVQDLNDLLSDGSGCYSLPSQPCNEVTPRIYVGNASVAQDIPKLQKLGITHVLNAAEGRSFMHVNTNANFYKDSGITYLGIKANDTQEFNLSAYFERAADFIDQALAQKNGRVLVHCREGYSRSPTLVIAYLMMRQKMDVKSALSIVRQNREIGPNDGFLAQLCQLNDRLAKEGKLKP
Anthrax LF inh2 – blocks Bacillus anthracis lethal factor protease | P15917 | multiplex microsphere protease cleavage assay, LF | inhibition, % at 10 µM | 0.12% of 360,000 active; also: plate controls were buffer without enzyme for full effect and enzyme alone for no effect
BoNT F protease – inhibitors of Botulinum neurotoxin F light chain protease. Multiplex microsphere protease cleavage assay, flow cytometry. inhibition, % at 10 µM. 0.22% of 360,000 active; in the data active = inhibition above about 35%, passing the limit was not always enough; inconclusive = no clear call, values can overlap the other calls; also: plate controls were buffer without enzyme for full effect and enzyme alone for no effect
* marks the source's active call; other numbers are inactive results; ? = inconclusive; / = no result shown. Rows were chosen to be rich in hits. Some 4.1% of all compounds tested hit in one or more screens of this group. Rule as the data show it, unless noted: active = inhibition above about 30%; inconclusive = no clear call, values can overlap the other calls; inactive = below that.

SMILES	Bead autofluor	MazEF act	BoNT A protease	VHR inh abs	Anthrax LF inh2	BoNT F protease
CCN1CCc2c(sc(NC(=S)NC(=O)c3ccccc3)c2C#N)C1	2402	62.0*	8.8	39.5	4.0	-30.8
C#CCN(C[C@H]1[C@H](OC(=O)NC2CCCC2)[C@H](OC(=O)NC2CCCC2)C[C@@H](C(=O)OC)[C@H]1C(=O)OC)S(=O)(=O)c1ccc(C)cc1	3568	6.1	-0.4	/	-5.5	-0.3
CCOC(=O)C1=C(CSc2nccn2C)NC(=O)NC1c1cc(C)ccc1C (stereo not drawn)	16485*	-14.2	?	-10.8	2.0	-2.6
COc1ccc(NC(=O)COc2coc(CN3CCN(c4ccccc4)CC3)cc2=O)cc1	4686	2.0	1.2	/	5.6	-1.9
COc1cccc(NC(=O)CN(C)C(=O)c2ccc3ccccc3c2)c1	23982*	2.3	-1.5	-1.3	0.1	-4.9
CCCc1ccc2oc(C(=O)NCc3nnc(C)o3)c(C)c2c1	6024	-4.1	1.4	5.5	1.4	1.9
CC(=NNC(=S)N1CC2CCC(CC2)C1)c1cccc(C)n1	2732	8.8	19.7	/	17.5	44.8*
CCOc1nc(-c2ccc(Cl)cc2Cl)ccc1C#N	?	-6.1	-2.0	9.7	-32.3	-15.1
COc1ccc(C(O)c2ncc(-c3ccccc3C)[nH]2)cc1F (stereo not drawn)	2940	/	-0.4	/	-5.7	2.8
Cn1c(=O)c2c(nc(-n3ccnc3)n2Cc2ccccc2)n(C)c1=O	4140	-2.0	-1.3	1.8	-0.6	-8.8
Cc1cc(C)n(-c2nc(NCCC(C)C)c3c4c(sc3n2)COC(C)(C)C4)n1	19196*	6.7	13.1	4.0	-11.4	12.7
CC(NC(=O)c1cc2c(s1)CCCC2)C(C)(C)C (stereo not drawn)	16452*	-16.9	20.3	-8.8	-20.2	24.2
CCCNC(=O)Cn1c(=O)/c(=C/c2ccc(-c3cccc([N+](=O)[O-])c3)o2)s/c1=C\C(=O)C(C)(C)C	4302	54.2*	9.7	/	8.2	8.3
O=C(Nc1cccc(S(=O)(=O)N2CCCC2)c1)c1cccc(S(=O)(=O)N2CCOCC2)c1	3115	-4.6	0.2	/	-8.0	-1.6
COC(=O)CSc1nnc(-c2ccco2)n1Cc1ccco1	2864	1.9	0.5	15.4	-2.9	-2.5
O=C(CCC1COc2ccccc2O1)NC1CCCCC1 (stereo not drawn)	23549*	9.0	-0.4	-9.8	0.4	1.9
O=C(O)c1cn(-c2ccccc2)nc1-c1cccnc1	20326*	5.4	1.2	4.2	0.5	-0.7
COc1ccc(C(=O)Nc2nnc(C)s2)cc1S(=O)(=O)N1CCOCC1	6041	0.9	-1.7	/	1.3	2.6
CCOc1ccc(-c2nc(C#N)c(NCC3CCCO3)o2)cc1 (stereo not drawn)	?	-6.2	?	19.6	?	-7.7
COC(=O)c1ccc(CS(=O)(=O)c2ccc(C)cc2)o1	3209	-2.7	0.3	-27.7	-3.8	-0.6
COc1ccc(C2=Nn3c(nnc3-c3ccccn3)SC2)cc1	24133*	6.0	?	23.4	-1.8	-2.3
CC(C)n1cnc2cc(NCc3ccccn3)ccc21	20604*	-9.8	-2.4	27.1	-3.7	-6.9
COc1ccc(NC(=O)c2ccccc2NC(=O)COc2ccccc2)cc1	4724	-6.8	-0.2	-14.0	4.8	-7.2
O=C(CSc1nnc(COc2ccc(Cl)cc2)o1)Nc1nccs1	3979	1.8	-0.6	/	-5.5	-9.3
Cc1ccc(CSc2nnc(-c3ccc(S(=O)(=O)N4CCCC4)cc3)o2)cc1	22758*	-41.1	0.5	7.8	-5.9	-5.1
SMILES	Bead autofluor	MazEF act	BoNT A protease	VHR inh abs	Anthrax LF inh2	BoNT F protease
Cn1c2ccc(Cl)cc2c2nc3ccccc3nc21	4173	-5.4	40.3*	12.4	24.7	17.8
O=C(CN1CCN(S(=O)(=O)c2cccs2)CC1)N1CCCCC1	4799	6.2	3.1	/	8.2	11.6
COc1ccc(C(=O)NC(=S)NC2CCSC2=O)cc1 (stereo not drawn)	2596	-8.2	1.4	-8.5	6.6	7.9
CC(=NNC(=S)N1CC2CCC(CC2)C1)c1nccs1	2938	3.9	8.6	/	13.2	31.0
CC1(C)OC(=O)C(=CNc2cccc(O)c2)C(=O)O1	7932	1.7	0.6	30.5	6.5	6.8
Cc1ccccc1-c1nc(CN2CCC(C(=O)NCCCN3CCOCC3)CC2)c(C)o1	26327*	-7.0	?	5.6	-2.6	-5.3
COc1cc(-c2cccc([C@H]3[C@@H]4C=CC[C@@H](C)[C@@H]4C(=O)N3Cc3ccccc3)c2)cc(OC)c1OC	3410	-5.8	0.0	/	-5.9	-7.0
COc1ccc(C(CNC(=O)C(C)c2ccc3cc(OC)ccc3c2)N(C)C)cc1 (stereo not drawn)	2918	7.7	-1.7	-6.8	-6.1	6.6
CCOC(=O)/C(=N\Nc1cccc(C(F)(F)F)c1)N(CCOC)CCOC	22213*	-7.2	?	26.1	-0.5	-7.8
CN(CC(=O)Nc1nc2ccccc2s1)S(=O)(=O)c1ccc(Cl)cc1	6300	6.0	-0.7	27.3	-0.7	-7.5
O=C(c1cccs1)N1CCN(CCCc2ccccc2)CC1	21596*	-4.5	-2.4	7.3	-1.8	-3.8
Cc1cc(C)n(CC(O)COCc2ccccc2)n1 (stereo not drawn)	20483*	0.3	?	15.1	-0.6	-2.9
COC(=O)c1cc2occc2n1Cc1c(F)cccc1Cl	/	/	/	17.7	/	/
COc1ccc(CCNC(=O)c2nonc2N)cc1OC	20897*	-11.9	1.8	13.5	1.3	3.6
C=CCC(C(=O)OC)(C(=O)OC)c1ccc([N+](=O)[O-])cc1[N+](=O)[O-]	3779	3.4	-0.7	25.7	-4.2	-0.2
CC(=O)NCc1nc2ccccc2n1Cc1ccccc1C	5297	0.8	-0.5	12.0	-5.0	-11.2
COCCCNC(=O)/C(C#N)=C/c1c(N2CCN(C)CC2)nc2ccccn2c1=O	3973	2.2	0.1	/	-4.0	17.2
COc1ccc(NC(=O)c2ccccc2NC(=O)NC2CCCCC2)cc1	23203*	-14.9	1.0	-7.8	-4.5	-1.7
CC1=C(C(=O)OCC(Br)(Br)Br)C(c2cccc([N+](=O)[O-])c2)NC(=O)N1CCCC(=O)O (stereo not drawn)	2935	4.5	-0.2	/	-4.4	0.9
CC(=O)NC(Cc1ccc(F)cc1)C(=O)N1CCN(C(=O)NCc2ccccc2)CC1 (stereo not drawn)	20125*	0.6	-0.9	13.2	-5.9	-1.2
Cc1cccn2c(=O)c3cc(C(=O)NCc4ccco4)c(=N)n(CCc4ccccc4)c3nc12	4935	54.0*	1.2	11.2	-9.2	-8.8
Cc1ccc(N(CCC#N)C(=O)CSc2nc3ccccc3c(=O)[nH]2)cc1	3424	-1.5	-0.6	/	1.3	-11.3
Nc1nonc1C(=O)NCCNCc1cc(Br)ccc1OCc1ccc(F)cc1	19634*	0.4	?	32.8	-9.0	-13.6
CSc1ccccc1NC(=O)COc1ccc(S(=O)(=O)N2CCCC2)cc1	22225*	2.4	-3.4	-8.6	-0.2	-5.6
COc1ccc(CCNC(=O)C(=O)NCc2ccc(C(C)C)cc2)cc1OC	24221*	0.8	?	13.2	-2.7	-4.8
